Only some compounds are listed: those with a hit (about 2.7% of all), similar ones and a draw of the others.
Shn3 inh set2: reduction of Shn3 3'UTR firefly luciferase signal, primary screen, Schnurri-3 inhibitor project, cell-based, Clone20 osteoblasts, set 2 | Clone20 osteoblast Shn3 3'UTR firefly luciferase, 24 h | inhibition, % at 12.5 µM | hit rate 0.52% among 360,000;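 active means mean inhibition of at least 75% with every replicate also reaching 75%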
CF NFkB inh: inhibitors of PAF-induced NF-kB signaling, primary screen, cell-based, GFP fluorescence, uHTS; KKLEB NF-kB-GFP reporter, GFP fluorescence overnight; inhibition, % at 5 µM; AID 588850, 2011; hit rate 0.86% among 360,000;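 active means at least 50% inhibition at 5 µM, scaled per plate between neutral and stimulator controls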;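 further: PAF is a Pseudomonas aeruginosa culture filtrate used as stimulus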
TRPM1 prom inh: inhibitors of MITF-dependent TRPM1 promoter reporter, primary screen, cell-based, SK-MEL-5, single point, luciferase; hit rate 0.83% among 330,000; AID 488899, 2010; inhibition, % at 12.5 µM; SK-MEL-5 TRPM1 promoter luciferase, 24 h;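 active means mean inhibition across replicates of 60% or more, whatever share of single replicates reaches that level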
KKLEB tox: cytotoxicity in KKLEB CF airway cells, primary screen, cytotoxicity control for CF NF-kB inhibitor project, cell-based, uHTS, fluorescence assay plates; AID 602141, 2011; KKLEB CF airway cells viability, ATPlite luminescence, overnight; stronger effect = lower value; cells stimulated with P. aeruginosa culture filtrate; activity change (cytotoxicity), % at 5 µM; hit rate 0.36% among 360,000;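 active means corrected activity change at or below -50% at 5 µM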
HIF-2a block: HIF-2a reporter inhibitors, primary screen, luminescence, 786-0 RCC cells; 786-0 RCC cells HIF-2a reporter, luciferase luminescence, overnight; hit rate 0.72% among 360,000; inhibition, % at 18.8 µM;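 active means inhibition of the luminescence signal of 40% or more relative to plate controls, in a single-dose primary screen at 18.75 µM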
Peg3 promoter: Peg3 promoter-driven luciferase inhibitors, primary screen, cell-based, HeLa, luciferase luminescence; hit rate 1.7% among 360,000; HeLa PEG-Prom luciferase reporter, overnight; AID 588405, 2011; inhibition, % at 20 µM;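 active means inhibition of at least 50% at 20 µM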
CF NFkB inh conf: inhibitors of PAF-induced NF-kB signaling, retest, confirmation, cell-based, GFP fluorescence, single concentration. shares compounds with CF NFkB inh. KKLEB CF airway cells, overnight. inhibition, % at 5 µM. hit rate 64% among 1,300. AID 602472, 2012; in the data active means inhibition above about 40%;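 further: stimulus PAF is a Pseudomonas aeruginosa filtrate and not platelet activating factor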
Large screens that a line does not name were inactive (follow-up assays come after a bar, where shown).

COc1cccc(NC(=O)CN(C)CC(=O)Nc2ccc(C)c([N+](=O)[O-])c2)c1	CF NFkB inh 65.7 | CF NFkB inh conf 75.7
O=C(Cn1ncc(N2CCOCC2)c(Cl)c1=O)c1ccc(Cl)cc1	none
CCOC(=O)[C@]12CCC=C1N(Cc1ccc(Cl)cc1Cl)C(=O)[C@H](CC(=O)N1CCSCC1)C2	none (no result: Shn3 inh set2, CF NFkB inh, TRPM1 prom inh, KKLEB tox, Peg3 promoter)
CCSC1(SCC)N=C(N)C2(C#N)C(c3ccc(OC)c(OC)c3OC)C12C#N (stereo unspecified)	CF NFkB inh 79 | CF NFkB inh conf inactive
COC(=O)N1C(=O)[C@@](c2ccccc2)(C(C)C)N1C(=O)OC	CF NFkB inh 58 | CF NFkB inh conf 51
COc1ccc(-c2sc3cc(OC)ccc3c2-c2ccc(OCCN3CCCCC3)cc2)cc1	none (no result: Shn3 inh set2, CF NFkB inh, TRPM1 prom inh, KKLEB tox, Peg3 promoter)
CCCC[C@@H]1CC2=C(C(=O)OC(C)(C)O2)[C@@H](c2ccc(Cl)cc2)O1	none (no result: Shn3 inh set2, CF NFkB inh, TRPM1 prom inh, KKLEB tox, Peg3 promoter)
CCOC(=O)C1=C(C)Nc2ccccc2N=C1NC(=O)c1oc2ccccc2c1COC	CF NFkB inh 55, Peg3 promoter 65 | CF NFkB inh conf 58
COc1ccc(-c2nc3ccc(Cl)cn3c2Cc2cccc(F)c2)cc1OC	none (no result: TRPM1 prom inh)
Nc1ncnc(NCc2ccc(F)cc2)c1[N+](=O)[O-]	CF NFkB inh 64 | CF NFkB inh conf 64
COc1ccc(CCNC2=CC(=O)CCC2)cc1OC	none (no result: TRPM1 prom inh)
O=C(c1ccco1)N1CCN(C(c2ccccc2Cl)c2nnnn2Cc2ccco2)CC1 (stereo unspecified)	none
CC(C)C[C@H]1CNC(=S)N1C[C@H]1CCCN1C[C@H](Cc1ccccc1)N1C[C@H](Cc2ccc(O)cc2)N(CCc2ccccc2)C1=S	CF NFkB inh 65.7 (no result: TRPM1 prom inh) | CF NFkB inh conf inactive
Cc1cccc(NC(=O)c2cccc(NC(=O)c3ccco3)c2)c1	none
COc1ccc(S(=O)(=O)N2c3ccc(F)cc3CCC2C)cc1 (stereo unspecified)	CF NFkB inh 50 | CF NFkB inh conf 83
CCC(CO)Oc1cc(NCc2ccc(C)c(C)c2)c2ncn(C(C)C)c2c1 (stereo unspecified)	CF NFkB inh 51.5 | CF NFkB inh conf inactive
CC(NC(=O)OCc1ccccc1)C(=O)Oc1cc2oc(=O)cc(-c3ccccc3)c2cc1Cl (stereo unspecified)	CF NFkB inh 63 | CF NFkB inh conf 93
CC(=O)Oc1ccc(-c2ccc(C(=O)OCC(=O)N(C)CC(=O)Nc3ccccc3Cl)cc2)cc1	CF NFkB inh 52 | CF NFkB inh conf inactive
CC1(c2nnnn2-c2ccc3c(c2)OCCO3)CCC(=O)N1CCc1ccccc1F (stereo unspecified)	none (no result: Shn3 inh set2, CF NFkB inh, TRPM1 prom inh, KKLEB tox, Peg3 promoter)
Cc1onc(-c2c(F)cccc2Cl)c1C(=O)Oc1ccccc1	none (no result: TRPM1 prom inh)
CC1C(c2ccccc2)OCCN1C(=S)Nc1ccc(S(=O)(=O)N2CCCCC2)cc1 (stereo unspecified)	CF NFkB inh 58 (no result: TRPM1 prom inh) | CF NFkB inh conf 60
COC(=O)[C@@]12C[C@@H](CC(=O)NCC3CCCCC3)C(=O)N(Cc3ccc4c(c3)OCO4)C1=CCC(C)(C)C2	none (no result: Shn3 inh set2, CF NFkB inh, TRPM1 prom inh, KKLEB tox, Peg3 promoter)
Cc1ncc(CO)c2c1Oc1nc(-c3ccccc3F)nc(SCC(=O)N(C)c3ccccc3)c1C2	CF NFkB inh 94, Peg3 promoter 85 | CF NFkB inh conf 96
O=C(NCCCSc1ccccc1)c1cc(Cl)ccc1O	CF NFkB inh 58 | CF NFkB inh conf 76
CN1CCN(C(=O)CCN2C(=O)/C(=C\c3ccc(F)cc3)SC2=S)CC1	none
O=C(CSc1nc(C2CC2)nc2ccccc12)Nc1ccccc1Cl	CF NFkB inh 60 | CF NFkB inh conf inactive
COc1ccc(-c2csc(NC3OC(=O)c4c3ccc(OC)c4OC)n2)cc1OC (stereo unspecified)	CF NFkB inh 77, Peg3 promoter 60 (no result: Shn3 inh set2) | CF NFkB inh conf 87
CNC[C@@H]1OCc2ccccc2-c2c(n(C)c3ccccc23)C(=O)N([C@H](C)CO)C[C@H]1C	none (no result: TRPM1 prom inh)
COc1ccc(-c2cnc3c(NC=O)cc(-c4ccccc4OC)cn23)cc1OC	CF NFkB inh 65 (no result: TRPM1 prom inh) | CF NFkB inh conf 91
C[C@H](NC(=O)[C@@H]1CCCN1C(=O)[C@@H]1CCCN1)c1ccccc1	none (no result: Shn3 inh set2, CF NFkB inh, TRPM1 prom inh, KKLEB tox, Peg3 promoter)
ON=C1c2ccccc2-c2ccc(O)cc21	none
CCc1nn(CC(=O)NCCN2CCOCC2)c(=O)c2cc3c(OC)cccc3n12	none
COc1ccc2c(C)cc(SCC(=O)NC3CCCCC3)nc2c1	none
NC(=Nc1c([N+](=O)[O-])cnc2ccccc12)N1CCOCC1	none (no result: TRPM1 prom inh)
Cc1c(C=O)c(C=O)c(C)n1Cc1ccccc1	CF NFkB inh 53.1 | CF NFkB inh conf 66.0
Cc1ccc(S(=O)(=O)CC(CN2CCCCC2)N2CCCCC2)cc1 (stereo unspecified)	CF NFkB inh 53, TRPM1 prom inh 69 | CF NFkB inh conf 57
Cc1ccc(CCNC(=O)c2cc(-c3ccncc3)nc3ccc(S(=O)(=O)N4CCOCC4)cc23)cc1	none
CCCCCc1cc(O)c2c(C)cc(=O)oc2c1	CF NFkB inh 74 | CF NFkB inh conf 80
CC(=O)Oc1ccc(OC(C)=O)c(SCCCCCCl)c1	Shn3 inh set2 95.0, CF NFkB inh 57.7 | CF NFkB inh conf inactive
CNC(=O)c1[nH]cnc1C(=O)Nc1ccccc1	none
C=CCn1c(Oc2ccccc2F)nc2c1c(=O)n(C)c(=O)n2C	CF NFkB inh 57.2 | CF NFkB inh conf 63.7
COc1cccc(C(=O)N2C(C(C)C)COc3cc(Br)ccc3S2(=O)=O)c1 (stereo unspecified)	CF NFkB inh 50 (no result: TRPM1 prom inh) | CF NFkB inh conf 55
CCc1ccc(-c2n[nH]nc2C2=CC(=O)C[C@H](c3ccc(F)cc3)C2)cc1	CF NFkB inh 61 (no result: TRPM1 prom inh) | CF NFkB inh conf inactive
